Source: PubChem
INS promoter inh: TRM-6 insulin promoter activity inhibition | TRM-6 cells (human fetal islet line), insulin promoter-eGFP reporter, imaging; reporter expression induced with tamoxifen | 130,000 compounds, 0.9% hits | inhibition, % at 2 µM;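 active = inhibition above the mean plus 3 SD, with well images judged a real hit on visual review, cut at about 60% in these data, passing the limit was not always enough; inconclusive = inhibition over the cutoff but images rejected on review; inactive = inhibition not above the cutoff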
HMGR II inh: E. faecalis class II HMG-CoA reductase inhibition | AID 1066 | 190,000 compounds, 0.41% hits | inhibition, % at 10 µM | purified E. faecalis HMGR, NADPH absorbance 340 nm kinetic;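 active = inhibition above a set limit, the median over all tested compounds plus 3 SD, cut at about 9.5% in these data; inconclusive = no clear call, values can overlap the other calls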;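 note: enzyme runs in reverse so mevalonate oxidation gives rising NADPH absorbance; 0% = complete reaction with DMSO and 100% = background rate lacking mevalonate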
Autophagy mod: autophagy modulation, high-content screen. calls only at 10 µM (by protocol). MEF GFP-LC3 puncta imaging; test concentration mostly 10 µM. 190,000 compounds, 0.98% hits;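 active = percentage of spot-positive cells more than 3 SD above its plate mean, without a fluorescence outlier flag or 80% toxicity; inconclusive = no clear call, values can overlap the other calls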;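 note: spot-positive cell cutoff set from DMSO-treated cells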
Insulin prom up: MIN6 insulin promoter up-regulation. z-score at 5 µM. 190,000 compounds, 0.3% hits. MIN6 insulin promoter-GFP reporter, high-content imaging; hits give high values. AID 1625;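 active = z-score above 3 at 5 µM with at least 500 cells counted in the well; inconclusive = wells under 500 cells, flagged as cytotoxic or low count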
* hit, by the source's call; i = inactive; ? = inconclusive; / = not tested or not shown; + = active, no number. Sampled rows, rich in hits. Any-hit rate of the full collection: about 1.9%.

SMILES | INS promoter inh | HMGR II inh | Autophagy mod | Insulin prom up
O=C(CSc1nc2ccccc2[nH]1)Nc1c(F)cccc1F | 89* | 5 | i | 1.3
Cc1ccc(-c2nnc(SCC(=O)N/N=C/c3ccc(C)s3)n2-c2ccccc2)cc1 | / | -1 | i | -0.24
CCCOc1ccc(-c2csc(NC(=O)CN3C(=O)CCC3=O)n2)cc1 | / | -5 | i | 0.06
OCCN1CCN(CC(O)COc2ccc(C34CC5CC(CC(C5)C3)C4)cc2)CC1 (configuration not stated) | -36 | 4 | + | -0.86
Cc1cc(C)c2nc(NNC(=O)c3ccc(S(=O)(=O)N4CCCCC4)cc3)sc2c1 | 17 | -3 | i | -2.3
CCCCC(=O)N/N=C/c1ccc(-c2ccc([N+](=O)[O-])cc2)o1 | -29 | -8 | i | 0.29
COC(=O)c1c(NC(=O)CCNCc2ccco2)sc2c1CCC2 | / | / | / | -0.26
C=CCn1c(SCC(=O)N2CCN(c3ccccc3)CC2)nnc1-c1ccco1 | 77* | 1 | i | -0.33
COc1ccc(NC(=O)c2ccccc2NC(=O)CSc2ccc(Cl)cc2)cc1 | 23 | -4 | + | 0.84
Cc1cc(C)nc(NC(=O)CCC2CCCC2)c1 | 13 | 9.9* | i | /
O=C1CC(C(=O)Nc2cccc(Cl)c2)n2ncnc2N1 (configuration not stated) | 58 | 12* | i | -1.6
Cc1nnc(-c2cnn(C)c2N)n1Cc1ccccc1 | 42 | 4 | i | /
COc1cc(/C=N/NC(=O)c2cccs2)ccc1O | / | / | / | -0.47
CCOc1cc(NC(=S)NCCCN2CCOCC2)c(OCC)cc1NC(=O)c1ccccc1 | / | 0 | i | -0.2
O=C(NNc1ncc(C(F)(F)F)cc1Cl)c1c(Cl)cccc1Cl | 26 | 1 | + | 1.5
COc1cccc(C2NC(=O)NC(O)(C(F)(F)F)C2C(=O)c2cccnc2)c1OC (configuration not stated) | -23 | 19* | i | /
CCOC(=O)N1CCN(c2c(N3CCN(c4cccc(C)c4C)CC3)c(=O)c2=O)CC1 | / | -5 | + | 0.71
Cc1ccc2c(c1)S/C(=C/c1ccc[n+](CCO)c1)N2C | 5 | 2 | i | /
CC(C)CC(c1nnnn1CCc1ccccc1)N1CCC(C(N)=O)CC1 (configuration not stated) | 100* | -1 | i | /
Cn1cccc1C(=O)OCC(=O)N1c2ccccc2NC(=O)C1(C)C | / | -2 | i | 0.34
NS(=O)(=O)c1ccc(CCNC(=O)c2ccccc2F)cc1 | -115 | 3 | i | 0.42
